Laboratory results published in PubChem BioAssay.

Biological target: Neurogenic locus notch homolog protein 2 (Homo sapiens) (UniProt Q04721)
Assay: Notch2 binders on small-molecule microarrays, primary screen, biochemical, small-molecule microarray, 635 nm fluorescence, stem cell growth factors (AID 1073)
Details: Notch2 binding, higher = more signal

Chain of Neurogenic locus notch homolog protein 2 (Homo sapiens) (Q04721 whole entry, looked up): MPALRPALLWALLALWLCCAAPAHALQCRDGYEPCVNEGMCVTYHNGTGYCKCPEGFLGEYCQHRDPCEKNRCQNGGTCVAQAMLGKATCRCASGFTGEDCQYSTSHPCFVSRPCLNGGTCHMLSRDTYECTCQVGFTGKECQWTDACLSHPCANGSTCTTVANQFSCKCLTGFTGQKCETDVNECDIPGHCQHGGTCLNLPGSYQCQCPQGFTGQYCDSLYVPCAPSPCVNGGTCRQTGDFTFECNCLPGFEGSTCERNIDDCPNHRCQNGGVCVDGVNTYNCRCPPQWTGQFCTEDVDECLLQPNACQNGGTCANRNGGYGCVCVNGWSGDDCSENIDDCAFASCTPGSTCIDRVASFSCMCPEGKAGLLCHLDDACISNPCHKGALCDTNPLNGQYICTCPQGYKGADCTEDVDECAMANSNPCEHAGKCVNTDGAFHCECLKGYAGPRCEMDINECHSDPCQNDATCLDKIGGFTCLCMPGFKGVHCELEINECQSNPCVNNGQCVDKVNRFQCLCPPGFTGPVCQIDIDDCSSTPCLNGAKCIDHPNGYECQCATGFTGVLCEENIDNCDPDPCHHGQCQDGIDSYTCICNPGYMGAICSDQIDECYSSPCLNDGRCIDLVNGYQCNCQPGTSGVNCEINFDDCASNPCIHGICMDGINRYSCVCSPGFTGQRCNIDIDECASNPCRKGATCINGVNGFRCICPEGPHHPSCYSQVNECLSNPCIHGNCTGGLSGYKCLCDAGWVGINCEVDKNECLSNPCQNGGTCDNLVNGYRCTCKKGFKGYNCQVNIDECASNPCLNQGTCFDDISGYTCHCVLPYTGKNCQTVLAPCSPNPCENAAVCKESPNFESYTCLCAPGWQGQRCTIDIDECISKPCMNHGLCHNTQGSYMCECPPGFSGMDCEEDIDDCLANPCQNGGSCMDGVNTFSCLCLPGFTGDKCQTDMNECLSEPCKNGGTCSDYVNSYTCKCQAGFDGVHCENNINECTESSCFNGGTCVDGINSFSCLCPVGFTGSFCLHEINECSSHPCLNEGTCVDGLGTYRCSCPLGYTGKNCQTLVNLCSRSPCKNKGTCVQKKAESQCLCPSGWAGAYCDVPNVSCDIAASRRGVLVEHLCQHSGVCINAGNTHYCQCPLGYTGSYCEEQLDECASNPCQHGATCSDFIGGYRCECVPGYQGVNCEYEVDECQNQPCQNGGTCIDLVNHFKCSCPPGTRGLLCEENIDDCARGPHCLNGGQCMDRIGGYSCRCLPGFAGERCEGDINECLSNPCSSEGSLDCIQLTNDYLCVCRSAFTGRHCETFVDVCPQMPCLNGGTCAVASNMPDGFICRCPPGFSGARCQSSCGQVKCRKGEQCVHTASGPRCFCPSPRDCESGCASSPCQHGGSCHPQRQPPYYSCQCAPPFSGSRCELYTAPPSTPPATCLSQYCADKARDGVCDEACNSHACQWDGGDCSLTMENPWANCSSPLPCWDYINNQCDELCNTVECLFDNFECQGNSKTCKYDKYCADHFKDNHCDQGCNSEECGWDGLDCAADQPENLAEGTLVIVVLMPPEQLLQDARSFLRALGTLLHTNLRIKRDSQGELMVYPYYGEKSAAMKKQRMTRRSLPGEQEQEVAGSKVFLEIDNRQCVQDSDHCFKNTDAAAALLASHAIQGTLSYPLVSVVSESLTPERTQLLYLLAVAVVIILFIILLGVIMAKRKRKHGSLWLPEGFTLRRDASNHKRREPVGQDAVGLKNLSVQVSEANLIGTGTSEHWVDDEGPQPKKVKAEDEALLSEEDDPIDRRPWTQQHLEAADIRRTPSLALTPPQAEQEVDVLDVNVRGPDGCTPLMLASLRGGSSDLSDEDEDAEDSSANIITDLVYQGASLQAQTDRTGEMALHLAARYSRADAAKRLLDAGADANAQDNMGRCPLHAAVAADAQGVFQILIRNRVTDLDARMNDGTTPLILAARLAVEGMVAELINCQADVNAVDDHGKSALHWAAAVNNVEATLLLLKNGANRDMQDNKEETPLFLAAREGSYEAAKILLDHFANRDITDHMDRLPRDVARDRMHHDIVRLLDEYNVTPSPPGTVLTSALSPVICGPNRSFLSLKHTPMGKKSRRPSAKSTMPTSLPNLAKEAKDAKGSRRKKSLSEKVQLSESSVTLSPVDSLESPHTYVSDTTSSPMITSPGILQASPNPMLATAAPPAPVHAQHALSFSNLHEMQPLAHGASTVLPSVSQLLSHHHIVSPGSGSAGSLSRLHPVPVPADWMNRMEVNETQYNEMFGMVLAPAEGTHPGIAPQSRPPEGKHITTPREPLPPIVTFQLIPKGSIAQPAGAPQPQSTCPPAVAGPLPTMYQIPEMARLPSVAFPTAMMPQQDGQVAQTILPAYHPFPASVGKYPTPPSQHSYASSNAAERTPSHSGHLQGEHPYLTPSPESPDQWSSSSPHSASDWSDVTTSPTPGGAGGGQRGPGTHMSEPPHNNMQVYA

Row | SMILES | composite z-score
1 | CCOC(=O)C[C@H]1[C@H](OC(=O)Cc2ccc3c(c2)OCO3)[C@@H](NC(=O)c2ccc3ccccc3c2)c2cc(OCCCO)ccc2N1C(=O)Cc1ccc(OC)cc1 | 0.947
2 | O=C(NCc1ccccc1)c1ccc(Br)cc1[N+](=O)[O-] | 0.596
3 | CC(C)(C)OC(=O)CC[C@]1(C(=O)N2CCCCC2)N=C(c2ccc(OCCCO)cc2)O[C@H]1c1ccccc1 | 1.55
4 | C=CCNC(=O)[C@@H]1[C@H]2C(=O)O[C@H](c3ccccc3)[C@H](c3ccccc3)N2[C@H](c2ccc(OCCO)cc2)[C@@]12C(=O)N(C(=O)OCCOC)c1ccc(C#CC3(O)CCCCCC3)cc12 | 1.42
5 | CCCC=C(CCC)[C@@H](NS(=O)(=O)c1ccc(C(F)(F)F)cc1)c1ccc(-c2ccccc2)cc1 | 1.5
6 | NC(=O)NCC#Cc1ccc2c(c1)[C@]1(C(=O)N2)[C@H](C(=O)N2CCCCCCC2)[C@H]2C(=O)O[C@H](c3ccccc3)[C@H](c3ccccc3)N2[C@@H]1c1ccccc1OCCO | 1.43
7 | C=C[C@H](OC)[C@@H](OC(=O)Nc1ccc(SC)cc1)c1ccc(O)c(F)c1 | 0.474
8 | CO[C@H]1COC(=O)CC=C[C@H](C)COC(=O)[C@@H](OCc2ccccc2)C=C[C@@H]1C | -1.49
9 | CC(C)C[C@@H]1NC(=O)[C@H]2C[C@@H](C(=O)NCCCCCC[N+](C)(C)C)[C@@H](c3ccc(O)cc3)N2C1=O | -0.471
10 | CO[C@H]1COC(=O)[C@@H](C)NC(=O)CC=C[C@@H](C)[C@H](OC)COC(=O)CC=C[C@@H]1C | -1.41
11 | C=CC[C@@]12N=C(c3ccc(OCCCO)cc3)O[C@@H]1c1ccccc1CN(Cc1ccccc1)C2=O | 0.477
12 | COc1ccc([Si](C)(C)[C@@H]2[C@@H](CC(=O)N(CCO)Cc3ccccc3)O[C@]3(C(=O)N(Cc4cccc(N5CCC5=O)c4)c4ccccc43)[C@H]2C)cc1 | 0.205
13 | CN(C)CCCC[C@@H]1NC(=O)[C@@H]2C[C@H](C(=O)O)[C@H](c3ccc(O)cc3)N2C1=O | -0.0401
14 | CCOC(=O)C1=CCC(c2cccc3ccccc23)N(S(=O)(=O)c2ccc(C)cc2)C1 (centres undefined) | 1.46
15 | CO[C@@H]1COC(=O)CC=C[C@@H](C)[C@H](OC)COC(=O)CC=C[C@H]1C | -0.541
16 | C=C(COC)/C(=C/C[C@H](OC(C)=O)c1ccc(OCCO)cc1)c1cnc2ccccc2c1 | 1.41
17 | CO[C@H]1O[C@H](CO)[C@@H](OC(=O)Nc2ccc(Oc3ccccc3)cc2)[C@H](OC(=O)Nc2ccccc2-c2ccccc2)[C@H]1OC(=O)Nc1ccccc1-c1ccccc1 | 1.51
18 | CCC1=C2CN(Cc3ccccc3Br)[C@@H]([C@@H](O)Cc3ccccc3)C2C=CCC1 (some centres undefined) | 0.814
19 | [N-]=[N+]=NCc1ccccc1C[C@@]1(C(=O)N2CCOCC2)N=C(c2ccc(OCCCO)cc2)O[C@@H]1c1ccccc1N=[N+]=[N-] | 1.59
20 | C=CC(=O)O[C@@H](Cc1ccccc1)[C@H]1C2C=CCCC=C2CN1Cc1cccc(Cl)c1 (some centres undefined) | -0.657
21 | NC(=O)[C@H]1[C@@H]2C(=O)O[C@@H](c3ccccc3)[C@@H](c3ccccc3)N2[C@@H](c2ccc(O)cc2)[C@]12C(=O)Nc1ccc(C#CCCO)cc12 | -0.982
22 | NC(=O)NCC#Cc1ccc2c(c1)[C@]1(C(=O)N2)[C@H](C(N)=O)[C@H]2C(=O)O[C@H](c3ccccc3)[C@H](c3ccccc3)N2[C@@H]1c1ccccc1OCCO | 0.335
23 | C=CC[C@]1(C(N)=O)N=C(c2ccc(OCCCO)cc2)O[C@H]1c1ccccc1CN=[N+]=[N-] | 0.0233
24 | C[N+](C)(C)CCCCNC(=O)[C@@H]1C[C@@H]2C(=O)N3CCC[C@H]3C(=O)N2[C@@H]1c1cccc(OCCO)c1 | -0.145
25 | O=C1O[C@H](c2ccccc2)[C@H](c2ccccc2)N2[C@H]1[C@@H](C(=O)Nc1nc3ccccc3s1)[C@]1(C(=O)Nc3ccc(C#CC4(O)CCCCCC4)cc31)[C@H]2c1ccc(O)cc1 | 1.34
26 | COc1ccc(C(O)C2C=CC3C(=O)N(C)C(=O)C3N2N2CCCCC2)cc1OCc1ccccc1 (centres undefined) | 1.57
27 | CC1=C([C@H](O)CCc2ccccc2)[C@H](CO)[C@@H]2C(=O)N(Cc3ccccc3)C(=O)[C@@H]2C1 | 0.585
28 | C=C[C@H](OC)[C@@H](OC(=O)Nc1ccc(SC)cc1)c1ccc(OC)c(O)c1 | -0.708
29 | CC(C)(C)OC(=O)CC[C@@]1(C(=O)NCc2ccccc2)N=C(c2ccc(OCCCO)cc2)O[C@@H]1c1ccccc1 | 1.24
